The campaign covered roughly 39,000 compounds. About 3,300 (8.5%) were called active. The entries come from a sample that favours actives as a whole.
Test system: HepG2
Test: cytotoxicity call (relative viability < 0.9)
Details: 10 µM

| SMILES | cytotoxicity call |
| --- | --- |
| COc1cc(C=CC(=O)C=C(O)C=Cc2ccc(O)c(OC)c2)ccc1O | active |
| O=C(C[C@@H]1C[C@H]2c3cc(NC(=O)Cc4ccncc4)ccc3O[C@H]2[C@@H](CO)O1)NCc1cccc(F)c1 | inactive |
| C[C@@H]1CN([C@@H](C)CO)S(=O)(=O)c2ccc(-c3cncnc3)cc2O[C@H]1CN(C)C(=O)Cc1ccccc1 | inactive |
| COc1ccc(-n2c(C)cc(CN)c2C)cc1 | inactive |
| CCCN(CCC)S(=O)(=O)c1ccc(C(=O)N(c2cccc(SC)c2)[C@H]2OC(=O)c3ccccc32)cc1 | inactive |
| C[C@@H]1CCCCO[C@@H](CN(C)Cc2ccccc2)[C@H](C)CN([C@@H](C)CO)C(=O)c2cc(NS(=O)(=O)c3cccs3)ccc2O1 | inactive |
| CO[C@@H](CN(C)C(=O)c1ccc2c(c1)OCO2)[C@H](C)CN([C@@H](C)CO)S(=O)(=O)c1ccc(F)cc1 | inactive |
| C[C@H]1CN([C@@H](C)CO)C(=O)c2cc(C#CCN(C)C)cnc2O[C@H]1CN(C)C(=O)Nc1cccc(F)c1 | inactive |
| C[C@H](CO)N1C[C@H](C)[C@H](CN(C)C(=O)CN(C)C)Oc2cc(C#Cc3ccccc3)ccc2S1(=O)=O | inactive |
| C[C@@H]1CCCCO[C@@H](CN(C)S(=O)(=O)c2cccs2)[C@@H](C)CN([C@H](C)CO)C(=O)c2cc(NC(=O)Nc3cccc4ccccc34)ccc2O1 | inactive |
| C[C@@H]1CN([C@@H](C)CO)C(=O)c2cc(NC(=O)c3ccccc3)ccc2O[C@@H](C)CCCCO[C@@H]1CN(C)S(=O)(=O)c1cccs1 | inactive |
| Cc1ccc(S(=O)(=O)Nc2ccc3c(c2)C(=O)N([C@H](C)CO)C[C@@H](C)[C@@H](CN(C)CC2CCCCC2)OCCCC[C@H](C)O3)cc1 | active |
| CCS(=O)(=O)N1CC[C@]2(CC1)CN([C@H](CO)c1c2c2ccc(cc2n1C)OC)C(=O)c1cccc(c1)F | inactive |
| C[C@@H]1CN([C@@H](C)CO)C(=O)c2cc(C#Cc3ccc(F)cc3)cnc2O[C@@H]1CN(C)CC1CCOCC1 | inactive |
| O=C(C[C@H]1CC[C@@H]2[C@H](COC[C@@H](O)CN2CC2CCOCC2)O1)N1CCOCC1 | inactive |
| C[C@H](CO)N1C[C@H](C)[C@@H](CN(C)S(=O)(=O)c2ccc(F)cc2)Oc2c(NC(=O)c3cnccn3)cccc2C1=O | inactive |
| C[C@H](CO)N1C[C@H](C)[C@H](CN(C)S(=O)(=O)c2ccc(F)cc2)Oc2ccc(NC(=O)CCCN(C)C)cc2C1=O | inactive |
| CN(C)Cc1cn(CC[C@@H]2CC[C@H](NS(=O)(=O)c3ccccc3)[C@H](CO)O2)nn1 | inactive |
| Cc1cccc(S(=O)(=O)N2C[C@@H](O)COC[C@@H]3O[C@@H](CC(=O)NCCCN4CCOCC4)CC[C@H]32)c1 | inactive |
| COc1ccccc1OCC(O)CO (stereo not given) | inactive |
| CN(C)Cc1nc2c([nH]1)c(=O)[nH]c(=O)n2C | active |
| CO/N=C1\C[C@]2(C[C@@H]3C[C@@H](C/C=C(\C)C[C@@H](C)/C=C/C=C4\CO[C@@H]5[C@H](O)C(C)=C[C@@H](C(=O)O3)[C@]45O)O2)O[C@H](/C(C)=C/C(C)C)[C@H]1C | active |

| SMILES | cytotoxicity call |
| --- | --- |
| Cc1ccc(-c2ccc3c(c2)O[C@@H](CN(C)C(=O)CN(C)C)[C@@H](C)CN([C@H](C)CO)S3(=O)=O)cc1 | inactive |
| O=C(NCC(F)(F)F)[C@H]1[C@H](CO)[C@H]2Cn3c(cccc3=O)[C@H]2N1C(=O)C1CCC1 | inactive |
| CO[C@H]1CN(C)C(=O)c2ccc(NS(C)(=O)=O)cc2OC[C@H](C)N(C(=O)c2ccc3c(c2)OCO3)C[C@H]1C | inactive |
| O=C1NC(=O)[C@H]2CC[C@H]2N1 | inactive |
| O=C(O)c1ccccc1Nc1cccc(C(F)(F)F)c1 | inactive |
| C[C@@H]1CCCCO[C@@H](CN(C)C(=O)NC2CCCCC2)[C@@H](C)CN([C@H](C)CO)C(=O)c2cc(NC(=O)NC3CCCCC3)ccc2O1 | inactive |
| COc1ccc2c3c(n(c2c1)C)[C@H](CO)N(C[C@]13CCN(CC1)C(=O)c1cccnc1)C(=O)c1cccnc1 | inactive |
| C[C@H]1CN([C@@H](C)CO)C(=O)c2cc(NS(=O)(=O)c3ccc(Cl)cc3)ccc2O[C@H]1CN(C)Cc1ccc(C(=O)Nc2ccccc2N)cc1 | inactive |
| O=C(C[C@H]1CC[C@H]2[C@@H](COC[C@@H](O)CN2C(=O)Nc2cccc(Cl)c2)O1)NCc1ccccc1F | inactive |
| C[C@H](CO)N1C[C@H](C)[C@@H](CN(C)Cc2ccc(Oc3ccccc3)cc2)Oc2ccc(NC(=O)Nc3ccccc3)cc2C1=O | active |
| CON=C(C(=O)NC1C(=O)N2C(C(=O)[O-])=C(CSc3nc(=O)c([O-])nn3C)CSC12)c1csc(N)n1.O.O.O.[Na+].[Na+] (stereo not given) | inactive |
| O=C(O)C[C@H]1CC[C@@H]2[C@H](COC[C@@H](O)CN2S(=O)(=O)c2ccc(F)cc2)O1 | inactive |
| O=C(C[C@H]1C[C@@H]2c3cc(NC(=O)C4CCOCC4)ccc3O[C@@H]2[C@@H](CO)O1)NCc1ccc(Cl)cc1 | inactive |
| C[C@@H]1CN([C@H](C)CO)C(=O)c2cccc(NS(=O)(=O)c3cn(C)cn3)c2O[C@@H]1CN(C)C(=O)Nc1ccc2c(c1)OCO2 | inactive |
| Cc1cc(C(=O)Nc2cccc3c2O[C@@H](CN(C)Cc2ccc(C(=O)O)cc2)[C@@H](C)CN([C@H](C)CO)C3=O)n(C)n1 | inactive |
| C[C@@H]1CCCCO[C@@H](CN(C)Cc2ccncc2)[C@H](C)CN([C@H](C)CO)C(=O)c2cc(NS(=O)(=O)c3ccc(Cl)cc3)ccc2O1 | inactive |
| Cc1ccc(S[C@]2(C(=O)NC3CC3)CC(=O)N(Cc3ccccc3C(F)(F)F)[C@@H]2c2ccc(CO)cc2)cc1 | inactive |
| COc1c(N2CCNC(C)C2)c(F)cc2c(=O)c(C(=O)O)cn(C3CC3)c12 (stereo not given) | active |
| C[C@H]1CN([C@@H](C)CO)C(=O)Cc2cc(NC(=O)Nc3cccc4c3CCCC4)ccc2O[C@H]1CN(C)S(=O)(=O)c1ccc(Oc2ccccc2)cc1 | active |
| Nc1ccc(-n2cc(CCC(=O)NO)nn2)cc1 | inactive |
| COC[C@H](C)N1C[C@H](C)[C@@H](CN(C)Cc2ccc(Oc3ccccc3)cc2)Oc2c(NC(=O)c3ccncc3)cccc2C1=O | active |
| O=C(NCc1nc2ccccc2[nH]1)C1=C[C@H](c2ccc(Br)cc2)C[C@H](OCc2ccc(CO)cc2)O1 | inactive |

| SMILES | cytotoxicity call |
| --- | --- |
| CCCNC(=O)N[C@@H]1C=C[C@H](CC(=O)N2CCN(C)CC2)O[C@@H]1CO | inactive |
| COc1ccccc1-c1cnc2c(c1)C(=O)N([C@H](C)CO)C[C@H](C)[C@H](CN(C)C(=O)c1cccnc1)O2 | inactive |
| C=CCOC(=O)[C@@H]1[C@H]2C(=O)O[C@H](c3ccccc3)[C@H](c3ccccc3)N2[C@H](c2ccc(OCCOC(=O)[C@H]3C[C@H]4C(=O)NCC(=O)N4[C@H]3c3cccc(OCCO)c3)cc2)[C@@]12C(=O)Nc1ccccc12 | inactive |
| COc1ccc(CN(C)C[C@H]2OCCCC[C@@H](C)Oc3ccc(NC(=O)Nc4ccc(OC)cc4)cc3C(=O)N([C@H](C)CO)C[C@H]2C)cc1 | active |
| O=C1CCCNc2ccc(Cl)cc21 | inactive |
| C[C@@H]1CN([C@@H](C)CO)C(=O)Cc2cc(NC(=O)Nc3ccc(C(F)(F)F)cc3)ccc2O[C@@H]1CN(C)C(=O)Nc1ccccc1 | active |
| CN(C)CCCN1c2ccccc2Sc2ccccc21.Cl | active |
| CC(C)NC(=O)N[C@H]1C=C[C@H](CC(=O)NCCCN(C)C)O[C@H]1CO | inactive |
| COc1nonc1NC(C)=O | inactive |
| C[C@H](CO)N1C[C@H](C)[C@@H](CN(C)S(=O)(=O)c2cn(C)cn2)Oc2ccc(NS(=O)(=O)c3cn(C)cn3)cc2CC1=O | inactive |
| NC(=O)NCC#Cc1ccc2c(c1)[C@]1(C(=O)N2)[C@H](c2ccc(OCCO)cc2)N2[C@H](c3ccccc3)[C@H](c3ccccc3)OC(=O)[C@H]2[C@@H]1C(=O)N1CCCCCCC1 | inactive |
| C[C@H](CO)N1C[C@H](C)[C@H](CN(C)Cc2ccc(Cl)c(Cl)c2)Oc2ccc(NS(=O)(=O)c3cccs3)cc2C1=O | inactive |
| C[C@H]1CCCCO[C@@H](CN(C)S(=O)(=O)c2ccc(Cl)cc2)[C@@H](C)CN([C@@H](C)CO)C(=O)c2cc(NC(=O)CCC(F)(F)F)ccc2O1 | inactive |
| NC(CO)C(=O)O (stereo not given) | active |
| COc1ccc(NC(=O)Nc2ccc3c(c2)C(=O)N([C@@H](C)CO)C[C@H](C)[C@@H](CN(C)C(=O)Nc2ccccc2)OCCCC[C@H](C)O3)cc1 | inactive |
| CO[C@@H]1CN(C)C(=O)c2ccc(NC(=O)Nc3cccc(F)c3)cc2OC[C@@H](C)N(C(=O)Nc2cccc(F)c2)C[C@H]1C | inactive |
| CCS(=O)(=O)N1C[C@]2(C1)CN([C@@H](CO)c1[nH]c3cc(ccc3c12)OC)S(=O)(=O)c1cccc(c1)OC | inactive |
| C[C@@H]1CN([C@@H](C)CO)C(=O)Cc2cc(NC(=O)Nc3ccccc3)ccc2O[C@@H]1CN(C)Cc1ccc(Cl)c(Cl)c1 | active |
| Cn1c(=O)c2c(ncn2CC(O)CO)n(C)c1=O (stereo not given) | inactive |
| C[C@H](CO)N1C[C@H](C)[C@@H](CN(C)Cc2ccc(Cl)c(Cl)c2)Oc2ccc(NC(=O)CCCCCC(=O)Nc3ccccc3N)cc2CC1=O | inactive |
| C[C@@H]1CN([C@H](C)CO)C(=O)c2cc(NS(=O)(=O)c3cn(C)cn3)ccc2O[C@H]1CN(C)Cc1ccncc1 | inactive |

Reference: the antibiotic and cytotoxicity screens of Wong et al. (2023)
